Reference: PubChem BioAssay AID1159580 (chemical genetic matrix, 2015)
Where “and” joins values, the source holds several entries; their conditions need not be identical. Equal entries are not always repeated. Hit rate of the full screen: of about 5,500 compounds, about 2,000 (36%) were called active. Inconclusive results (about 18%) are left out. No stated cut-off is given here; in the data, active means normalized growth mostly below about 0.91 (no sharp cut-off); inconclusive means no clear call, values can overlap the other calls; inactive means mostly above about 0.92. This is one part of the list.

Assay: chemical genetic growth profiling, strain panel (AID 1159580);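 further: tested at 20 µM; growth read once vehicle control cultures reached saturation at 30 °C; 1 = growth at the plate median or of vehicle wells; lower values mean less growth of the strain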
Settings: S. cerevisiae deletion strains, growth OD
[1] = locus YMR263W, strain SAP30, active compounds read low
[2] = locus YNL322C, strain KRE1, active compounds read low
[3] = locus YPL241C, strain CIN2, active compounds read low

Measured: normalized growth

Fc1ccc(C(OCCCc2cnc[nH]2)c2ccc(F)cc2)cc1
inactive: locus YAL040C, strain CLN3, active compounds read low 1.01 | locus YCL061C, strain MRC1 (second series), active compounds read low 1 | locus YDR363W, strain ESC2, active compounds read low 0.979 | locus YER002W, strain NOP16, active compounds read low 1.04 | locus YGR229C, strain SMI1, active compounds read low 1.02 | [1] 1.01 | locus YNL175C, strain NOP13, active compounds read low 1.01 | locus YNL197C, strain WHI3, active compounds read low 1.01 | locus YNL224C, strain SQS1, active compounds read low 1.02 | [2] 1.03 | locus YOR083W, strain WHI5 (second series), active compounds read low 1.03 | [3] 1.01

CN1CCC(OC(c2ccccc2)c2ccccc2)CC1
inactive: locus YAL013W, strain DEP1, active compounds read low 0.98 | locus YAL021C, strain ccr4, active compounds read low 0.974 | locus YAL026C, strain drs2, active compounds read low 0.972 | locus YAL030W, strain snc1, active compounds read low 0.987 | locus YBL061C, strain skt5, active compounds read low 1 | locus YBR009C, strain hhf1, active compounds read low 0.983 | locus YBR021W, strain FUR4, active compounds read low 0.985 | locus YBR023C, strain chs3, active compounds read low 1.02 | locus YBR171W, strain sec66, active compounds read low 0.99 | locus YBR229C, strain ROT2, active compounds read low 0.977 | locus YBR231C, strain swc5, active compounds read low 0.976 | locus YBR279W, strain paf1, active compounds read low 1.01 | locus YCL011C, strain gbp2, active compounds read low 0.998 | locus YCL016C, strain dcc1, active compounds read low 1.04 | locus YCL029C, strain bik1, active compounds read low 0.995 | locus YCL061C, strain MRC1, active compounds read low 1 | locus YCL069W, strain vba3, active compounds read low 0.973 | locus YCR088W, strain abp1, active compounds read low 0.989 | locus YDL005C, strain med2, active compounds read low 0.975 | locus YDL035C, strain GPR1, active compounds read low 1.03 | locus YDL040C, strain nat1, active compounds read low 0.975 | locus YDL074C, strain BRE1, active compounds read low 0.976 | locus YDL101C, strain DUN1, active compounds read low 0.973 | locus YDL134C, strain PPH21, active compounds read low 1.02 | locus YDL185W, strain tfp1, active compounds read low 0.984 | locus YDL192W, strain arf1, active compounds read low 0.983 | locus YDR001C, strain nth1, active compounds read low 0.984 | locus YDR069C, strain doa4, active compounds read low 0.977 | locus YDR101C, strain arx1, active compounds read low 0.987 | locus YDR137W, strain rgp1, active compounds read low 1.03 | locus YDR159W, strain sac3, active compounds read low 0.969 | locus YDR162C, strain NBP2, active compounds read low 1.01 | locus YDR195W, strain ref2 0.973 | locus YDR297W, strain sur2, active compounds read low 0.988 | locus YDR318W, strain mcm21, active compounds read low 0.978 | locus YDR334W, strain swr1, active compounds read low 0.982 | locus YDR335W, strain msn5, active compounds read low 0.996 | locus YDR388W, active compounds read low 0.992 | locus YDR392W, strain spt3, active compounds read low 0.935 | locus YDR502C, strain sam2, active compounds read low 1.01 | locus YEL003W, strain gim4, active compounds read low 0.956 | locus YEL037C, strain rad23, active compounds read low 0.97 | locus YEL061C, strain CIN8 (second series), active compounds read low 0.965 | locus YEL061C, strain CIN8, active compounds read low 0.995 | locus YER015W, strain faa2, active compounds read low 0.99 | locus YER016W, strain bim1, active compounds read low 0.977 | locus YER110C, active compounds read low 0.972 | locus YER111C, strain swi4, active compounds read low 0.984 | locus YER155C, strain BEM2 (second series), active compounds read low 0.977 | locus YER155C, strain BEM2, active compounds read low 0.988 | locus YER167W, strain BCK2, active compounds read low 0.99 | locus YFR010W, strain ubp6, active compounds read low 0.963 | locus YGL078C, strain dbp3, active compounds read low 0.985 | locus YGL086W, strain mad1, active compounds read low 0.987 | locus YGL167C, strain pmr1, active compounds read low 1 | locus YGL173C, strain kem1, active compounds read low 0.994 | locus YGL227W, strain vid30, active compounds read low 0.983 | locus YGL240W, strain doc1, active compounds read low 0.982 | locus YGL248W, strain PDE1, active compounds read low 0.964 | locus YGL253W, strain hxk2, active compounds read low 0.987 | locus YGR078C, strain PAC10, active compounds read low 0.985 | locus YGR135W, strain pre9, active compounds read low 0.951 | locus YGR252W, strain gcn5, active compounds read low 0.925 | locus YHR013C, strain ard1, active compounds read low 0.994 | locus YHR027C, strain rpn1, active compounds read low 0.993 | locus YHR030C, strain SLT2, active compounds read low 0.998 and 0.996 | locus YHR079C, strain IRE1 (second series), active compounds read low 0.991 | locus YHR079C, strain IRE1, active compounds read low 1.02 | locus YHR094C, strain hxt1, active compounds read low 0.998 | locus YHR129C, strain ARP1, active compounds read low 0.99 | locus YHR142W, strain chs7, active compounds read low 1.01 | locus YHR200W, strain rpn10, active compounds read low 0.987 | locus YIL066C, strain RNR3, active compounds read low 1.01 | locus YIL073C, strain SPO22, active compounds read low 1.01 | locus YIL125W, strain kgd1, active compounds read low 0.994 | locus YIR030C, strain dcg1, active compounds read low 0.984 | locus YJL092W, strain hpr5, active compounds read low 0.98 | locus YJL095W, strain BCK1 (second series), active compounds read low 0.988 | locus YJL095W, strain BCK1, active compounds read low 0.961 and 1 | locus YJL115W, strain asf1, active compounds read low 0.98 | locus YJL129C, strain trk1, active compounds read low 0.984 | locus YJL134W, strain LCB3, active compounds read low 0.984 | locus YJL154C, strain vps35, active compounds read low 0.978 | locus YJL164C, strain tpk1, active compounds read low 0.987 | locus YJL166W, strain qcr8, active compounds read low 1.01 | locus YJL168C, strain set2, active compounds read low 0.988 | locus YJL187C, strain SWE1 (second series), active compounds read low 0.972 | locus YJL187C, strain SWE1, active compounds read low 0.983 | locus YJR043C, strain POL32, active compounds read low 1.03 | locus YJR066W, strain TOR1, active compounds read low 0.973 | locus YKL009W, strain mrt4, active compounds read low 0.974 | locus YKL068W, active compounds read low 0.983 | locus YKL085W, strain MDH1 (second series), active compounds read low 1 | locus YKL085W, strain MDH1, active compounds read low 1 | locus YKL160W, strain elf1, active compounds read low 1.03 | locus YKR001C, strain vps1, active compounds read low 0.996 | locus YKR026C, strain gcn3, active compounds read low 0.989 | locus YKR091W, strain srl3, active compounds read low 0.991 | locus YLL001W, strain dnm1, active compounds read low 1.01 | locus YLL026W, active compounds read low 0.991 | locus YLL041C, strain sdh2, active compounds read low 0.985 | locus YLR027C, strain aat2, active compounds read low 0.995 | locus YLR039C, strain RIC1, active compounds read low 1.15 | locus YLR058C, strain SHM2, active compounds read low 0.992 | locus YLR102C, strain apc9, active compounds read low 0.999 | locus YLR113W, strain HOG1, active compounds read low 1.01 | locus YLR221C, strain rsa3, active compounds read low 1.04 | locus YLR258W, strain gsy2, active compounds read low 1.01 | locus YLR262C, strain YPT6 (second series), active compounds read low 1.03 | locus YLR262C, strain YPT6, active compounds read low 1.09 | locus YLR268W, strain sec22, active compounds read low 0.992 | locus YLR320W, strain mms22, active compounds read low 1.05 | locus YLR330W, strain CHS5, active compounds read low 0.987 | locus YLR342W, strain FKS1 (second series), active compounds read low 1.01 | locus YLR342W, strain FKS1, active compounds read low 0.989 | locus YLR357W, strain rsc2, active compounds read low 0.96 | locus YLR370C, strain arc18, active compounds read low 1.01 | locus YLR371W, strain rom2, active compounds read low 1 | locus YLR384C, strain iki3, active compounds read low 0.994 | locus YLR418C, strain cdc73, active compounds read low 0.956 | locus YML016C, strain PPZ1, active compounds read low 0.983 | locus YML032C, strain rad52, active compounds read low 1.02 | locus YML120C, strain ndi1, active compounds read low 1.01 | locus YML124C, strain tub3, active compounds read low 1.02 | locus YMR058W, strain fet3, active compounds read low 0.978 | locus YMR078C, strain ctf18, active compounds read low 0.98 | locus YMR125W, strain sto1, active compounds read low 0.961 | locus YMR129W, active compounds read low 0.977 | locus YMR205C, strain PFK2, active compounds read low 1.03 | locus YMR223W, strain ubp8, active compounds read low 0.968 | locus YMR231W, strain pep5, active compounds read low 0.996 | [1] 0.971 | locus YMR307W, strain GAS1, active compounds read low 1.14 | locus YNL067W, strain RPL9B, active compounds read low 0.974 | locus YNL071W, strain lat1, active compounds read low 0.983 | locus YNL183C, strain NPR1, active compounds read low 0.964 | locus YNL209W, strain ssb2, active compounds read low 0.988 | locus YNL233W, strain BNI4, active compounds read low 0.975 | locus YNL248C, strain rpa49, active compounds read low 0.98 | locus YNL250W, strain rad50, active compounds read low 0.969 | locus YNL271C, strain bni1, active compounds read low 0.984 | locus YNL298W, strain CLA4, active compounds read low 0.985 | locus YNL307C, strain MCK1, active compounds read low 0.992 | locus YNL322C, strain KRE1 (second series), active compounds read low 1.01 | [2] 1.01 | locus YNR049C, strain mso1, active compounds read low 0.989 | locus YNR052C, strain pop2, active compounds read low 0.984 | locus YOL006C, strain TOP1, active compounds read low 0.946 | locus YOL012C, strain htz1 0.957 | locus YOL147C, strain pex11, active compounds read low 0.986 | locus YOR001W, strain rrp6, active compounds read low 0.937 | locus YOR061W, strain CKA2, active compounds read low 1 | locus YOR069W, strain VPS5, active compounds read low 0.992 | locus YOR070C, strain gyp1, active compounds read low 0.998 | locus YOR080W, strain dia2, active compounds read low 1 | locus YOR083W, strain WHI5, active compounds read low 1.04 | locus YOR106W, strain vam3, active compounds read low 1.03 | locus YOR136W, strain idh2, active compounds read low 0.983 | locus YOR144C, strain elg1, active compounds read low 0.983 | locus YOR184W, strain ser1, active compounds read low 1.01 | locus YOR231W, strain MKK1, active compounds read low 1.01 | locus YOR265W, strain rbl2, active compounds read low 1.01 | locus YOR270C, strain vph1, active compounds read low 0.999 | locus YOR290C, strain snf2, active compounds read low 0.93 | locus YOR316C, strain cot1, active compounds read low 0.985 | locus YPL051W, strain arl3, active compounds read low 1.02 | locus YPL055C, strain LGE1, active compounds read low 0.994 | locus YPL078C, strain atp4, active compounds read low 1.02 | locus YPL106C, strain sse1, active compounds read low 0.985 | locus YPL240C, strain hsp82, active compounds read low 1.01 | [3] 0.991 | locus YPL256C, strain CLN2, active compounds read low 1.02 | locus YPR119W, strain clb2, active compounds read low 0.986 | locus YPR141C, strain kar3, active compounds read low 0.965 | locus YPR163C, strain tif3, active compounds read low 0.987 | locus YPR167C, strain met16, active compounds read low 0.99 | strain wtn01, active compounds read low 0.974
